In all, about 16,000 sequences were measured (“rpm ratio (pull-down/input)”: median about 0.94, highest 2% from about 1.7 on). This excerpt belongs to a sample that is enriched for the highest values.

Drawing on publication PMC12820563, “FoxP3 forms a head-to-head dimer in vivo and stabilizes its multimerization on adjacent microsatellites”, this text covers binding signal for 33 sequences.

The assay has as its target T1, MBP-FoxP1dN (Mus musculus, UniProt P58462 326-579).
T1 sequence: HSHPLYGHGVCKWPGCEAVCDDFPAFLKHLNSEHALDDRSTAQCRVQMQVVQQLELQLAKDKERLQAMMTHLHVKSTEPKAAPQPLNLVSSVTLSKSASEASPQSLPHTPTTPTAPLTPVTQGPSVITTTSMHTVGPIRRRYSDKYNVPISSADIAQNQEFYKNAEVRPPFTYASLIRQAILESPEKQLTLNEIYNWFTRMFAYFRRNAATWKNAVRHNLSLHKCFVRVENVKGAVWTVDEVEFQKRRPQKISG
Kind of assay: PD-seq (MBP pull-down with sequencing); 20 mM Tris-HCl pH 7.5, 100 mM NaCl, 1.5 mM MgCl2, 0.4 uM protein, 0.1 uM dsDNA library, 30 min, room temperature, amylose pull-down; high values mean tight binding. To be noted: protein: recombinant; tags: His6-MBP; chain copies: 2; dsDNA, one strand shown. The procedure, abridged:
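Binding is the reads-per-million enrichment of pull-down relative to input, pooled across replicates. For this, 0.4 µM His6-MBP-tagged mouse FoxP3 or FoxP1 fragment lacking the N-terminus, made in E. coli, was incubated with 0.1 µM Klenow-filled double-stranded degenerate DNA library for 30 min at room temperature in Tris pH 7.5 buffer with NaCl and MgCl2. Complexes bound to amylose resin were washed three times before proteinase K released the DNA for PCR barcoding and Illumina sequencing.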
On to “GATGATTGTTCTCCCAGCTGATGAATTTAGGCTATCGAGTAAACAAATTTTCCTAATCTTTCTGTTCAAGCGCCATCTAC”, for which the binding signal was 0.955 RPM ratio (pull-down/input). Turning to “GATGATTGTTCTCCCAGCTGATGAATTTGTCCTTTCGAGTAAACAAATTTTCCTAATCTTTCTGTTCAAGCGCCATCTAC”, the binding signal is 1.08 RPM ratio (pull-down/input). On to “GATGATTGTTCTCCCAGCTGATGAATTGTTCCTGTCGAGTAAACAAATTTTCCTAATCTTTCTGTTCAAGCGCCATCTAC”, for which the binding signal was 0.999 RPM ratio (pull-down/input).

“GATGATTGTTCTCCCAGCTGATGAATTGAACTAATCGAGTAAACAAATTTTCCTAATCTTTCTGTTCAAGCGCCATCTAC”: the binding signal is 0.992 RPM ratio (pull-down/input). With “GATGATTGTTCTCCCAGCTGATGAATTCATGTTATCGAGTAAACAAATTTTCCTAATCTTTCTGTTCAAGCGCCATCTAC” the figure was 1.78 RPM ratio (pull-down/input); with “GATGATTGTTCTCCCAGCTGATGAATTGGTATTGTCGAGTAAACAAATTTTCCTAATCTTTCTGTTCAAGCGCCATCTAC”, 2.44 RPM ratio (pull-down/input); with “GATGATTGTTCTCCCAGCTGATGAATTCGAGTTATCGAGTAAACAAATTTTCCTAATCTTTCTGTTCAAGCGCCATCTAC”, 0.96 RPM ratio (pull-down/input).

“GATGATTGTTCTCCCAGCTGATGAATTGTCAACTTCGAGTAAACAAATTTTCCTAATCTTTCTGTTCAAGCGCCATCTAC”: the binding signal is 1.31 RPM ratio (pull-down/input). In the case of “GATGATTGTTCTCCCAGCTGATGAATTGGTGCCATCGAGTAAACAAATTTTCCTAATCTTTCTGTTCAAGCGCCATCTAC” it was 0.972 RPM ratio (pull-down/input); in that of “GATGATTGTTCTCCCAGCTGATGAATTTTGTATATCGAGTAAACAAATTTTCCTAATCTTTCTGTTCAAGCGCCATCTAC”, 2.33 RPM ratio (pull-down/input). Take “GATGATTGTTCTCCCAGCTGATGAATTTTTGACATCGAGTAAACAAATTTTCCTAATCTTTCTGTTCAAGCGCCATCTAC”: the binding signal is 1.09 RPM ratio (pull-down/input).

With “GATGATTGTTCTCCCAGCTGATGAATTCATACATTCGAGTAAACAAATTTTCCTAATCTTTCTGTTCAAGCGCCATCTAC”, the binding signal is 1.01 RPM ratio (pull-down/input).

Regarding “GATGATTGTTCTCCCAGCTGATGAATTACCATTGTCGAGTAAACAAATTTTCCTAATCTTTCTGTTCAAGCGCCATCTAC”, the binding signal is 1.04 RPM ratio (pull-down/input).

With “GATGATTGTTCTCCCAGCTGATGAATTATGCGATTCGAGTAAACAAATTTTCCTAATCTTTCTGTTCAAGCGCCATCTAC”, the binding signal is 1.06 RPM ratio (pull-down/input). On to “GATGATTGTTCTCCCAGCTGATGAATTTGCATCCTCGAGTAAACAAATTTTCCTAATCTTTCTGTTCAAGCGCCATCTAC”, for which the binding signal was 1.77 RPM ratio (pull-down/input). In the case of “GATGATTGTTCTCCCAGCTGATGAATTCTTAATATCGAGTAAACAAATTTTCCTAATCTTTCTGTTCAAGCGCCATCTAC”, the binding signal was 1.08 RPM ratio (pull-down/input). In the case of “GATGATTGTTCTCCCAGCTGATGAATTTTCACAATCGAGTAAACAAATTTTCCTAATCTTTCTGTTCAAGCGCCATCTAC” it was 1.29 RPM ratio (pull-down/input); in that of “GATGATTGTTCTCCCAGCTGATGAATTAATGATGTCGAGTAAACAAATTTTCCTAATCTTTCTGTTCAAGCGCCATCTAC”, 1.2 RPM ratio (pull-down/input); in that of “GATGATTGTTCTCCCAGCTGATGAATTGTCACCCTCGAGTAAACAAATTTTCCTAATCTTTCTGTTCAAGCGCCATCTAC”, 1 RPM ratio (pull-down/input). On to “GATGATTGTTCTCCCAGCTGATGAATTACGTAAATCGAGTAAACAAATTTTCCTAATCTTTCTGTTCAAGCGCCATCTAC”, for which the binding signal is 1.34 RPM ratio (pull-down/input). For “GATGATTGTTCTCCCAGCTGATGAATTGGATAGCTCGAGTAAACAAATTTTCCTAATCTTTCTGTTCAAGCGCCATCTAC”, the binding signal was 0.85 RPM ratio (pull-down/input). Take “GATGATTGTTCTCCCAGCTGATGAATTTAAAACATCGAGTAAACAAATTTTCCTAATCTTTCTGTTCAAGCGCCATCTAC”: the binding signal was 1.37 RPM ratio (pull-down/input). In the case of “GATGATTGTTCTCCCAGCTGATGAATTTCTGCATTCGAGTAAACAAATTTTCCTAATCTTTCTGTTCAAGCGCCATCTAC”, the binding signal is 1.35 RPM ratio (pull-down/input). Regarding “GATGATTGTTCTCCCAGCTGATGAATTCACTCCCTCGAGTAAACAAATTTTCCTAATCTTTCTGTTCAAGCGCCATCTAC”, the binding signal is 0.792 RPM ratio (pull-down/input). For the sequence “GATGATTGTTCTCCCAGCTGATGAATTAAGAGAATCGAGTAAACAAATTTTCCTAATCTTTCTGTTCAAGCGCCATCTAC”, the binding signal was 0.949 RPM ratio (pull-down/input). Regarding “GATGATTGTTCTCCCAGCTGATGAATTAAAGCGCTCGAGTAAACAAATTTTCCTAATCTTTCTGTTCAAGCGCCATCTAC”, the binding signal was 0.953 RPM ratio (pull-down/input). Take “GATGATTGTTCTCCCAGCTGATGAATTCAGGTTCTCGAGTAAACAAATTTTCCTAATCTTTCTGTTCAAGCGCCATCTAC”: the binding signal was 0.857 RPM ratio (pull-down/input). In the case of “GATGATTGTTCTCCCAGCTGATGAATTTATTGTCTCGAGTAAACAAATTTTCCTAATCTTTCTGTTCAAGCGCCATCTAC” it was 1.78 RPM ratio (pull-down/input).

As for “GATGATTGTTCTCCCAGCTGATGAATTTTTTTCCTCGAGTAAACAAATTTTCCTAATCTTTCTGTTCAAGCGCCATCTAC”, the binding signal is 0.754 RPM ratio (pull-down/input). In the case of “GATGATTGTTCTCCCAGCTGATGAATTTCTTTTATCGAGTAAACAAATTTTCCTAATCTTTCTGTTCAAGCGCCATCTAC” it was 1.03 RPM ratio (pull-down/input); in that of “GATGATTGTTCTCCCAGCTGATGAATTCTCCTATTCGAGTAAACAAATTTTCCTAATCTTTCTGTTCAAGCGCCATCTAC”, 0.943 RPM ratio (pull-down/input). As to “GATGATTGTTCTCCCAGCTGATGAATTTGTATACTCGAGTAAACAAATTTTCCTAATCTTTCTGTTCAAGCGCCATCTAC”, the binding signal was 2.13 RPM ratio (pull-down/input).

As to “GATGATTGTTCTCCCAGCTGATGAATTCCGACCATCGAGTAAACAAATTTTCCTAATCTTTCTGTTCAAGCGCCATCTAC”, the binding signal is 0.869 RPM ratio (pull-down/input).
